We go through 22 molecules from PubChem BioAssay AID652154 (Broad Institute, 2013).

About 4,200 (1.2%) of roughly 360,000 compounds were called active.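 Rule for the calls: active = mean replicate inhibition at least 60% with every replicate also reaching 60%; inconclusive = only one of the two criteria is met; inactive = mean below 60% and not all replicates reaching 60%.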 Many of the other results were omitted from the sample, so actives are more common in it than they were.

The test is described as follows: inhibitors of PAX8-driven TPO luciferase reporter, primary screen, RMG-I cells, single concentration (AID 652154).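 Note: luciferase light reporting Pax8 driven TPO promoter activity; plate controls were median of neutral control wells for no effect and mitoxantrone controls for full effect.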 The settings on record: SteadyGlo, 24 h, at 12.6 µM, active compounds read high.
On to `CCCNC(=O)N1C[C@H]2[C@@H](c3ccccc31)[C@@H](CO)N2C(=O)NCCC`, for which the inhibition is -23.2% (inactive).
Turning to `Cc1ccc(C)c(N2CCN(C(=O)CCCCCn3c(=S)[nH]c4ccc(N5CCOCC5)cc4c3=O)CC2)c1`, the inhibition was 95% (active).
For the molecule `COc1ccc(-c2nc3ccc(Br)cn3c2Cc2ccc(C)cc2)cc1OC`, the inhibition is -53.2% (inactive).
As to `Nc1nc2c(ncn2[C@@H]2O[C@H](C(=O)N[C@H](Cc3ccccc3)C(=O)NCC3CCCCC3)[C@@H](O)[C@H]2O)c(=O)[nH]1`, the inhibition was -4.88% (inactive).
Take `CC=Cc1ccc2n(c1=O)C[C@@H]1[C@@H](CO)[C@H](C(=O)N[C@@H](C)c3ccccc3)[C@H]2N1Cc1ccncc1` (mixture of isomers): the inhibition was -0.758% (inactive).
On to `Cc1ccccc1S(=O)(=O)N[C@@H]1CC[C@@H](CCNS(=O)(=O)c2cccc(F)c2)O[C@H]1CO`, for which the inhibition was 20.4% (inactive).
For the molecule `COCC#Cc1ccc([C@H]2[C@H]3CN(Cc4ccncc4)CCCCN3[C@H]2CO)cc1`, the inhibition was 12.1% (inactive).
Take `C[C@@H]1CN([C@@H](C)CO)S(=O)(=O)c2ccc(C#Cc3ccccc3F)cc2O[C@H]1CN(C)C(=O)c1ccc2c(c1)OCO2`: the inhibition is 101% (active).
As for `C[C@@H]1CCCCO[C@H](CN(C)C(=O)Nc2ccc(C(F)(F)F)cc2)[C@H](C)CN([C@H](C)CO)C(=O)c2cc(NC(=O)Nc3ccc(C(F)(F)F)cc3)ccc2O1`, the inhibition was 17.5% (inactive).
Take `C[C@@H]1CN([C@H](C)CO)C(=O)Cc2cc(NS(C)(=O)=O)ccc2O[C@H]1CN(C)S(=O)(=O)c1ccccc1`: the inhibition was -11.5% (inactive).
Turning to `C[C@@H]1CN([C@H](C)CO)C(=O)c2cc(NS(=O)(=O)c3ccccc3)ccc2O[C@@H](C)CCCCO[C@H]1CN(C)S(=O)(=O)c1ccc(Cl)cc1`, the inhibition was 73.3% (active).
Take `C[C@@H]1CCCCO[C@H](CN(C)CC2CCCCC2)[C@H](C)CN([C@H](C)CO)C(=O)c2cc(NS(=O)(=O)c3ccc(F)cc3)ccc2O1`: the inhibition is 53.6% (inactive).
As to `CC(C)NC(=O)N(C)C[C@H]1OCCCC[C@H](C)Oc2ccc(NS(=O)(=O)c3cccs3)cc2C(=O)N([C@H](C)CO)C[C@@H]1C`, the inhibition is -10.4% (inactive).
As for `CNC[C@@H]1Oc2cc(C#CC3(O)CCCC3)ccc2S(=O)(=O)N([C@@H](C)CO)C[C@H]1C`, the figure is 9.72% (inactive); as for `CC(C)(COC(=O)Nc1ccccc1)COC(=O)Nc1ccccc1`, -10.7% (inactive).
The same measure for `C[C@@H]1CN([C@H](C)CO)S(=O)(=O)c2ccc(C#CC3CCCC3)cc2O[C@@H]1CN(C)C(=O)Cc1ccncc1`: 90.6% (active); for `CCC(=O)Nc1ccc2c(c1)C(=O)N(C)[C@@H]1CC[C@@H](CC(=O)Nc3cccc(OC)c3)O[C@@H]1CO2`: 8.78% (inactive); for `O=S(=O)(Cc1ccccc1)N1CCCCN2[C@@H](CO)[C@@H](c3ccc(-c4ccc(F)cc4)cc3)[C@@H]2C1`: 44.5% (inactive).
Regarding `CCc1cccc(NC(=O)O[C@H]2[C@H](OC(=O)Nc3ccccc3-c3ccccc3)[C@H](OC(=O)Nc3ccccc3-c3ccccc3)[C@@H](OC)O[C@@H]2CO)c1`, the inhibition was 43.4% (inactive).
On to `C[C@@H]1CN([C@H](C)CO)S(=O)(=O)c2ccc(C#CC3CCCCC3)cc2O[C@H]1CN(C)C(=O)Cc1ccncc1`, for which the inhibition was 0.108% (inactive).
The same measure for `C[C@H](CO)N1C[C@H](C)[C@@H](CN(C)Cc2ccccn2)Oc2ncc(-c3cccc(F)c3)cc2C1=O`: -0.625% (inactive); for `CC(=O)Nc1cccc(NC(=O)c2ccc3c(c2)CCN3S(C)(=O)=O)c1`: -7.18% (inactive).
